# Source: PubChem (National Center for Advancing Translational Sciences (NCATS))
# ATXN2 expr inh: reduces ATXN2 reporter expression in HEK-293 cells | 360,000 compounds, 0.72% hits | AID 1745845 | Potency, µM (highest dose often 57 µM), inactives show top-dose activity change, negative = inhibition, hits mostly inhibitors | HEK-293 ATXN2-luciferase reporter, luminescence, 24 h; also: potency is read from the fitted curve at half-maximal effect; % is scaled to controls: 0 for no effect and ±100 for the full control effect; nearly all actives have a fitted effect of over 55% in size
#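 ATXN2-luciferase reporter cells (luciferase flanked by upstream and downstream ATXN2 gene portions) were treated 24 h at 37 °C with compounds at up to 57 uM. SteadyGlo luminescence gave expression; GF-AFC fluorescence gave viability.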
# HepG2 viability: HepG2 cytotoxicity, counter-screen for TGF-b inhibitors; Potency, µM (top dose mostly 46.1 µM), for inactives: top-dose activity change, negative = cytotoxicity, usual class: cytotoxic; HepG2 CAGA-GFP viability, ATP luminescence, 18 h; 410,000 compounds, 0.76% hits; also: potency is read from the fitted curve at half-maximal effect
#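 CellTiter-Glo luminescence gave cytotoxicity after 18 hours at 37 degrees C. The cells were HepG2 CAGA-GFP in 1% FBS DMEM, stimulated with 500 pg/mL TGF-beta after compound addition. %Activity was normalised to no-cell wells (complete cell-killing) and DMSO (no toxicity), and curves were fitted and classified.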
# D3 antag: D3 dopamine receptor (human) antagonism | P35462 | 360,000 compounds, 2.5% hits | max response, negative = inhibition, % | D3R cells, DiscoveRx beta-arrestin luminescence, antagonist mode; active compounds read low; in the data active = max response below about -50%; inconclusive = no clear call, values can overlap the other calls; also: % is scaled to controls: 0 for no effect and ±100 for the full control effect
# Target sequence (P35462 whole entry, looked up): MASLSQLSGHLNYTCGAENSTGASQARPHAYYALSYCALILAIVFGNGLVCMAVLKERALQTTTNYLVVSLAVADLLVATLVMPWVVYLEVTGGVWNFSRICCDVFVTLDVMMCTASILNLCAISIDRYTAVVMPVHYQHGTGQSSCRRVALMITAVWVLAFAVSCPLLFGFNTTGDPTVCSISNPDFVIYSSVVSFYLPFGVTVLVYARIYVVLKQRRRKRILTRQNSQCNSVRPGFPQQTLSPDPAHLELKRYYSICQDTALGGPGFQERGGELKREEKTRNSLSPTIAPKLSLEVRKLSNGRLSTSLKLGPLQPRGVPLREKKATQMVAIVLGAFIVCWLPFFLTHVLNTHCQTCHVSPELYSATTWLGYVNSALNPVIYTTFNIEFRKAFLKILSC
#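 Cells plated overnight at 1500 cells/well, then exposed to library compounds with dopamine controls for 90 minutes at 37 degrees C. DiscoveRx reagent added for 30–60 minutes at room temperature; luminescence read, quantitative HTS format.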
# D3 ag: agonists of human D3 dopamine receptor; AID 652048; max activation, %; 410,000 compounds, 0.58% hits; D3R DiscoveRx beta-arrestin cells, luminescence, 90 min; in the data active = max activation above about 30%; also: 0% is about no effect
#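 Agonist-mode cell screen: cells plated at 1500/well and incubated overnight at 37 °C, then exposed to library compounds for 90 min at 37 °C. Detection reagent was added for 30–60 min at room temperature, and luminescence was read.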
# S2 tox: reduces viability in counter-screen for ATXN expression inhibitors. S2 cells (HEK-293 line with an ATXN2-luciferase reporter) viability, CellTiter-Fluor protease fluorescence, 24 h. Potency, µM (series often up to 56.7 µM), hits mostly cytotoxic. 400,000 compounds, 0.49% hits. AID 651635; also: potency is read from the fitted curve at half-maximal effect; nearly all actives have a fitted effect of over 40% in size
# TGFb inhibitor: inhibitors of TGF-b signaling. HepG2 CAGA-GFP TGF-b/SMAD3 reporter, GFP fluorescence, 18 h; TGF-beta stimulated, 500 pg/mL final. Potency, µM (top dose mostly 46.1 µM), for the others: top-dose activity, negative = inhibition, most hits filed as inhibitors. 410,000 compounds, 1.2% hits. AID 588855; also: potency is read from the fitted curve at half-maximal effect; % is scaled to controls: 0 for no effect and ±100 for the full control effect; nearly all actives have a fitted effect of over 65% in size
#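 First, reporter cells (HEPG2 CAGA-GFP) rested 2 h at 37 degrees C. Next, compounds were pinned in and TGF-beta added to 500 pg/mL final. After 18 h, GFP was imaged per cell and summed per well.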
# Active calls of the source: *; i = inactive; ? = inconclusive; . = no result given; ! = not confirmed by another sample. Only some compounds are listed: those with a hit (about 4.8% of all), similar ones and a draw of the others. Unless noted, calls follow the shape of the dose curve; as a rule, active = well fitted curve in the direction sought with a large enough effect; inconclusive = small, poorly fitted or top-dose-only effect, or another doubt; inactive = no such curve, though single readings can be large; an effect the other way counts as inactive or inconclusive.
SMILES,ATXN2 expr inh,HepG2 viability,D3 antag,D3 ag,S2 tox,TGFb inhibitor
Cc1ccc(S(=O)(=O)NNc2ccccc2)cc1,0%,-9%,-13,4,i,20%
CCN(CC)c1cc(C)c2cc(NC(=O)/C=C/c3ccccc3OC(C)C)ccc2n1,-15%,-24%,.,-3,?,?
COCCNC(=O)Cn1c(=O)c2cccn2c2ccc(F)cc21,.,-25%,.,11,.,-12%
CCOC(=O)[C@H]1[C@H]2COc3ccc(OC)cc3[C@@H]2N2C(=O)CN(CCc3c[nH]c4ccccc34)C(=O)[C@@]12C,7%,-2%,-3,58*,i,?
CN(C)c1ccc(/C=C/c2nc3ccccc3s2)cc1,?,-69%,-22,-5,.,13µM*!
CC[N+](C)(C)c1ccc(/C=C/c2ccnc3ccccc23)cc1,.,-74%,.,.,.,11µM*
O=C(CBr)c1ccc(Oc2ccc(C(=O)C[n+]3ccccc3Cl)cc2)cc1,.,-27%,.,.,.,?
Cc1ccc(Sc2ccc(N3CCCC(C(=O)Nc4ccc(F)cc4)C3)nn2)cc1 (stereo unspecified),-18%,-5%,.,-2,?,?
OCCN1CCN(c2ncnc3c2c(-c2ccccc2)cn3-c2ccc(F)cc2)CC1,-11%,-30%,-75*,-20,i,10%
CNc1cc(C)c(C#N)c2nc3ccccc3n12,-29%,-4%,-3,-10,.,1%
COc1ccc(C(CNC(=O)c2ccco2)N2CCCCC2)cc1 (stereo unspecified),-2%,-3%,-26,-14,i,0%
C=CCN=C1NN=C(c2cc(C)n(CCOC)c2C)CS1,-23%,-5%,0,-13,i,-4%
Cc1nc(C)c(C(=O)Nc2ccccc2)s1,-25%,-5%,2,-5,i,7%
COc1ccc(-n2nnnc2SCC(=O)N2CCOCC2)cc1,4%,0.56µM*,-3,-7,i,-2%
CN(C)CC[C@H](c1ccc(Cl)cc1)c1ccccn1,1%,.,.,.,i,.
CCc1ccc(OCC(=O)N(Cc2ccco2)Cc2ccccc2Cl)cc1,.,-32%,.,-4,.,.
COc1ccc(-n2cc(CNCc3cccnc3)c(-c3cccc(F)c3)n2)cc1,-1%,-47%,-8,-19,i,2%
COc1ccccc1-c1noc(-c2ccc(NC3CCCC3)c([N+](=O)[O-])c2)n1,37%,-2%,.,1,i,-10%
CC(=O)Nc1ccc(OCCCN2CCC(C(O)(c3ccccc3)c3ccccc3)CC2)cc1,-1%,.,-104*,-12,?,.
OCCC1CN(Cc2cc(F)ccc2F)CCN1CCCc1ccccc1 (stereo unspecified),-14%,-18%,-86*,-18,i,-12%
CCCCCn1c(CN2CCN(c3cccc(Cl)c3)CC2)nc2c1c(=O)[nH]c(=O)n2C,25µM*,-71%,2,0,?,?
O=C(Cn1cccc1C(=O)c1ccccc1)NCCCN1CCc2ccccc2C1,1%,-4%,?,-22,i,7%
Cc1ccc(NC(=O)CSc2n[nH]c(-c3ccc(F)cc3)n2)cc1F,.,-42%,.,-10,.,11µM*
CCOC(=O)N1CCc2c(sc(NCc3cccc(F)c3)c2C(=O)Nc2ccc(OC)cc2OC)C1,.,0%,.,-14,.,?
Oc1ccccc1C1=NOC(O)(C(F)F)C1 (stereo unspecified),-16%,-7%,-66*,-3,i,-6%
SMILES,ATXN2 expr inh,HepG2 viability,D3 antag,D3 ag,S2 tox,TGFb inhibitor
CCOC(=O)c1cc(-c2ccc(OC)cc2)n(CCC(=O)NC2CCC(C)CC2)c1C (stereo unspecified),.,-9%,.,-8,.,-20%
CC12CC3CC(C)(C1)CC(C(=O)N1CCCC1)(C3)C2,-14%,-17%,1,-1,i,-2%
COc1ccc(-n2nnnc2C2CCN(S(=O)(=O)c3ccc(NC(C)=O)cc3)CC2)cc1,.,-29%,.,17,.,-9%
CCC(=O)Nc1ccc(CC)cc1-c1nc2ccccc2n(CC(=O)Nc2cccc(OC)c2)c1=O,.,-39%,.,-11,.,-20%
CCC(C)NCCOCCOc1cc(C)c(Cl)c(C)c1 (stereo unspecified),?,-14%,?,-10,i,-23%
CCCCCCCCCC[n+]1ccc(/C=C/c2c[nH]c3ccccc23)cc1,.,16µM*,.,.,.,260%
CN(C)CCCN(C(=O)c1ccc2c(c1)CCCC2)c1nc2ccc(Cl)cc2s1,?,-98%,-88*,-10,.,?
CC(=O)NN1C(=O)c2ccc3c4c(ccc(c24)C1=O)C(=O)N(NC(C)=O)C3=O,.,10µM*,73,1,.,7.9µM*
CC(C)(C)OC(=O)NCCCCCNC(=O)c1nc[nH]c1C(=O)N1CCc2ccccc2C1,-23%,1%,80,38*,?,9%
O=C(CN1C(=O)c2cccnc2Oc2ccc(Cl)cc21)N1CCOCC1,8%,10%,-8,-2,i,0%
Cc1cccc(C(=O)NC(=S)Nc2ccc(S(=O)(=O)N(C)c3ccccc3)cc2)c1,-8%,-20%,-66*,-4,i,3%
CNC(=O)C1Cc2c(-c3ccc(Cl)cc3)ccnc2O1 (stereo unspecified),-1%,-2%,-57*,-6,i,26%
COc1ccc(-c2n[nH]c3c2C(c2ccc(O)cc2)N(c2ccc(Br)cc2)C3=O)cc1 (stereo unspecified),.,-28%,.,-6,.,?
COc1cccc(-c2nn(C)c3sc(C(=O)N4CCN(c5cccc(C)c5)C(C)C4)cc23)c1 (stereo unspecified),?,-21%,.,48*,?,-16%
CCOC(=O)c1c(C)oc2ccc(OCC(=O)C(C)(C)C)cc12,12%,-24%,76,1,i,-7%
